Results on nine compounds are retold here after PubChem BioAssay (Tox21).

The target in experiment [1] is Retinoic acid receptor RXR-alpha (Homo sapiens) (UniProt P19793). As to the kind of experiment: qHTS assay to identify small molecule agonists of the RXR signaling pathway (AID 1159527; calls by dose curve; note: nearly all actives have a fitted effect of over 35% in size). The essentials:
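Cells plated at 2,000/well, rested 5 hr at 37 C, pin-dosed with DMSO compound solutions, incubated 16 hr, then loaded with B/G FRET substrate for 2 hr at RT before dual-emission fluorescence reading.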
(In general: In qHTS, concentration-response curves come from the screen itself.)

Experiment [2] can be described thus: qHTS assay to identify small molecule antagonists of the retinoid acid receptor (RAR) signaling pathway - cell viability counter screen (AID 1159551). Note: nearly all actives have a fitted effect of over 35% in size. The essentials: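 C3RL4 RARE-luciferase cells, 1,000/well, incubated overnight, then dosed with compound plus 1 uM retinol (final). After 6 hr at 37 C, viability read by CellTiter-Glo ATP luminescence following 30 min at room temperature.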

Experiment [3] in a line: qHTS assay to identify small molecule antagonists of the retinoic acid receptor (RAR) signaling pathway (AID 1159552; note: nearly all actives have a fitted effect of over 50% in size). In a few lines: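 Retinol at 1 uM final stimulated RARE-luciferase expression in C3RL4 cells exposed to test compounds for 6 hr at 37 C. Reduced luminescence, read 30 min after detection reagent, indicated pathway antagonism.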
Experiment [4] can be described thus: qHTS assay to identify small molecule agonists of the retinoic acid receptor (RAR) signaling pathway (AID 1159553). The conditions noted are these: C3RL4 RARE luciferase reporter, agonist, 6 h; activation: at 73.3 µM (top of the series). In a few lines: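 C3RL4 RARE-luciferase cells were seeded at 1,000/well and grown overnight at 37 C, then exposed to compounds for 6 hr at 37 C, 5% CO2. Luciferase reagent was added and luminescence was read after 30 min at room temperature.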

Experiment [5] is described as follows: qHTS assay to identify small molecule antagonists of the estrogen related receptor (ERR) signaling pathway from Tox21 library - cell viability counter screen (AID 1224834). Note: nearly all actives have a fitted effect of over 30% in size. Note: potency is the fitted concentration of half-maximal effect. The essentials:
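ERR reporter cells, 2,000 per well, rested 6 h, then exposed to compound in DMSO for 17.5 hours at 37 C. Viability read as fluorescence after 30 min with CellTiter-Fluor.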

Experiment [6] concerns the target Luciferin 4-monooxygenase (Photinus pyralis) (UniProt P08659). As to the kind of experiment: qHTS assay to identify small molecule inhibitors of firefly luciferase (AID 1224835). Note: nearly all actives have a fitted effect of over 25% in size. In a few lines:
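Quantitative HTS format; KM concentrations of both substrates. Purified P. pyralis FLuc activity quantified from luminescence images.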

A short description of experiment [7]: qHTS assay to identify small molecule agonists of the constitutive androstane receptor (CAR) signaling pathway - cell viability counter screen (AID 1224836). Note: nearly all actives have a fitted effect of over 45% in size. In a few lines: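 Cells were seeded and incubated 4 hrs. Compounds were added across 15 concentrations together with PK11195 at 0.75 uM final. Plates were incubated 23 hrs at 37 C. CellTiter-Fluor was added and fluorescence measured.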

Experiment [8] in a line: qHTS assay to identify small molecule antagonists of the constitutive androstane receptor (CAR) signaling pathway - cell viability counter screen (AID 1224837). Note: nearly all actives have a fitted effect of over 45% in size. The essentials:
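HepG2 cells stably carrying hCAR and CYP2B6-2.2kb reporter, stimulated with 50 nM CITCO and compounds at 15 concentrations for 23 h at 37 C. Viability measured by CellTiter-Fluor fluorescence.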

Experiment [9] in a line: qHTS assay to identify small molecule antagonists of the estrogen related receptor signaling pathway with the pleiotropic PPARgamma coactivator (PGC) from Tox21 10K library - cell viability counter screen (AID 1224840; active = well fitted cell-killing curve with a large enough effect in the repeat runs, not every such curve was filed as active; note: nearly all actives have a fitted effect of over 40% in size). In a few lines: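 PGC/ERR cells (2,000/well) plated 6 h, then compound-treated for 17.5 h at 37 C. Viability measured by CellTiter-Fluor fluorescence after 30 min at 37 C, multiplexed with the pathway assay.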

The target in experiment [10] is Thyrotropin receptor (Homo sapiens) (UniProt P16473). As to the kind of experiment: qHTS assay to identify small molecule agonists of the thyroid stimulating hormone receptor (TSHR) signaling pathway (AID 1224843; calls by dose curve; note: nearly all actives have a fitted effect of over 45% in size). The essentials:
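Cell line HEK293 with TSHR; density 800/well. Exposure 30 min RT. Readout HTRF cAMP (cAMP-d2/anti-cAMP-cryptate), 1 h RT before reading.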

Experiment [11] is described as follows: qHTS assay to identify small molecule agonists of the hypoxia (HIF-1) signaling pathway - cell viability counter screen (AID 1224844; calls by dose curve; note: nearly all actives have a fitted effect of over 50% in size). In a few lines:
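HRE-bla ME-180 cells, 2,000/well in 0.5% dialyzed FBS medium, treated 17 h at 37C with compounds. Viability read in the same wells as the bla reporter, by CellTiter-Glo luminescence after 30 min at room temperature.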

Experiment [12] is described as follows: qHTS assay to identify small molecule agonists of H2AX (AID 1224845; active = well fitted activation curve with a large enough effect in the signal ratio in the repeat runs, not every such curve was filed as active; the % refers to the signal ratio). In a few lines:
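Wild-type CHO-K1 cells plated overnight, then exposed 3 hr at 37C to compounds at 15 concentrations (0.76% DMSO). Lysed, then HTRF anti-pH2AX(S139)-cryptate/anti-H2AX-d2 detection after 24 hr at room temperature; emissions 665 and 620 nm.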

Experiment [13] in a line: qHTS assay to identify small molecule agonists of the hypoxia (HIF-1) signaling pathway (AID 1224846; active = well fitted activation curve with a large enough effect in the signal ratio in the repeat runs, not every such curve was filed as active; the % refers to the signal ratio). The essentials: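 HRE-bla ME-180 beta-lactamase reporter cells in medium with 0.5% dialyzed FBS, pre-incubated 5 h then exposed to compounds 17 h at 37C, 5% CO2; reporter induction read with CCF4-AM FRET substrate.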
Experiment [14] deals with Nuclear receptor subfamily 1 group I member 3 (Homo sapiens) (UniProt Q14994). Kind of experiment: qHTS assay to identify small molecule antagonists of the constitutive androstane receptor (CAR) signaling pathway (AID 1224838). Note: nearly all actives have a fitted effect of over 40% in size. The essentials: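 HepG2 cells stably carrying hCAR and a CYP2B6-2.2kb luciferase reporter, seeded 4 hrs before compound (15 concentrations). Stimulated with 50 nM CITCO for 24 hr at 37 C. ONE-Glo luminescence read after 30 min at room temperature.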
Sequence of Nuclear receptor subfamily 1 group I member 3 (Homo sapiens) (Q14994 whole entry, looked up): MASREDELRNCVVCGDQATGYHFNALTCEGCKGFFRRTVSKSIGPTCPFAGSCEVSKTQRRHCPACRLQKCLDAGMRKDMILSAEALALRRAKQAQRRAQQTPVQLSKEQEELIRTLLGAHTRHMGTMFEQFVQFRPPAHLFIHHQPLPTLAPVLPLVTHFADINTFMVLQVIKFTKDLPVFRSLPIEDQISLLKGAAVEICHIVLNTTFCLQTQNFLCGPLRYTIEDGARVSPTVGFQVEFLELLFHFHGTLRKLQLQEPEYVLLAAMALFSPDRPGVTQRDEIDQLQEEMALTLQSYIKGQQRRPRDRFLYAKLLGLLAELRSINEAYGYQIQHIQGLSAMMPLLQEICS

Experiment [15] has the same target. Kind of experiment: qHTS assay to identify small molecule agonists of the constitutive androstane receptor (CAR) signaling pathway (AID 1224839). Note: nearly all actives have a fitted effect of over 15% in size. In a few lines: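 Cells were plated and incubated 4 hrs, then dosed with compounds at 15 concentrations. PK11195 was added to 0.75 uM final. After 24 hrs at 37 C, luciferase luminescence was measured.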
Experiment [16] is described as follows: qHTS assay to identify small molecule agonists of the estrogen related receptor signaling pathway with the pleiotropic PPARgamma coactivator (PGC) from Tox21 10K library (AID 1224842). Note: nearly all actives have a fitted effect of over 15% in size. The essentials:
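PGC/ERR reporter cells (NTP line) were seeded 2,000 per well, rested 6 h at 37 C/5% CO2, then pin-dosed with compounds in DMSO for 18 h at 37 C; luciferase read by One-Glo luminescence after 30 min at room temperature.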

The nature of experiment [17]: qHTS assay to identify small molecule agonists of H2AX - cell viability counter screen (AID 1224847; calls by dose curve; note: top concentration of the series differs between compounds; nearly all actives have a fitted effect of over 30% in size). In a few lines:
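Cytotoxicity counter screen in wild-type CHO-K1 cells: a 3 hr compound treatment at 37C across 15 concentrations, followed by CellTiter-Glo luminescence to gauge viable cells.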

Experiment [18] can be described thus: qHTS assay to identify small molecule antagonists of the estrogen related receptor (ERR) signaling pathway from Tox21 library (AID 1224848). Note: nearly all actives have a fitted effect of over 50% in size. The essentials: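 Screening used an ERR reporter line supplied by NTP, exposed for 18 h at 37 C to library compounds delivered in DMSO. Signal was luciferase luminescence developed with ONE-Glo at room temperature for 30 min.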

Experiment [19] can be described thus: qHTS assay to identify small molecule antagonists of the estrogen related receptor signaling pathway with the pleiotropic PPARgamma coactivator (PGC) from Tox21 10K library (AID 1224841; call rule not given here; note: actives are mostly falling curves and most rising ones were filed inactive; nearly all actives have a fitted effect of over 50% in size). The essentials:
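PGC/ERR cell line, 2,000 cells/well, pre-incubated 6 hours at 37 C, then exposed to compounds for 18 hours at 37 C; luciferase read with One-Glo luminescence after 30 min at room temperature.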

Experiment [20] in a line: qHTS assay to identify small molecule agonists of the RXR signaling pathway - cell viability counter screen (AID 1159529). The essentials: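 Steps: seed RXR-alpha-UAS-bla HEK 293T cells in assay medium containing 2% charcoal-stripped FBS; incubate 5 hr; add compounds in DMSO; incubate 16 hr at 37 C; after the bla read, add CellTiter-Glo and read luminescence at 30 min.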

Inconclusive results are not listed. Values without a mark were called inactive. Calls of active or inactive are those of the source. Unless noted, calls come from the whole dose curve; as a rule, active = well fitted curve in the direction sought with a large enough effect in the repeat runs; inconclusive = weak or mixed curves; inactive = no such curve, though single readings can be large; an effect the other way counts as inactive or inconclusive.

Sequence of Luciferin 4-monooxygenase (Photinus pyralis) (P08659 whole entry, looked up): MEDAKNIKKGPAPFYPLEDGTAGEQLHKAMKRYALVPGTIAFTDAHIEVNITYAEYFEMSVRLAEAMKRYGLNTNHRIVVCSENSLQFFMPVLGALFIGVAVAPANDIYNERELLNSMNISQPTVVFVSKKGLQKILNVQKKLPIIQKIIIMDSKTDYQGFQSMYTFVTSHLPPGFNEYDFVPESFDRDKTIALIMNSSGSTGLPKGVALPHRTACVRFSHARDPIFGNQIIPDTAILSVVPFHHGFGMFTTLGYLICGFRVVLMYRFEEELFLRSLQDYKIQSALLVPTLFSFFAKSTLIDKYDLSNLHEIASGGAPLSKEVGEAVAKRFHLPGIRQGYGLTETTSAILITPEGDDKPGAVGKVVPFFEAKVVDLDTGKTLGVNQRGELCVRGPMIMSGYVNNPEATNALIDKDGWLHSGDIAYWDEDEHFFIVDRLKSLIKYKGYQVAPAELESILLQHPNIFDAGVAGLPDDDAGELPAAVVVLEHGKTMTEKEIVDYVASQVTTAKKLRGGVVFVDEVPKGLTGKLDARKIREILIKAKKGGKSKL
Sequence of Retinoic acid receptor RXR-alpha (Homo sapiens) (P19793 whole entry, looked up): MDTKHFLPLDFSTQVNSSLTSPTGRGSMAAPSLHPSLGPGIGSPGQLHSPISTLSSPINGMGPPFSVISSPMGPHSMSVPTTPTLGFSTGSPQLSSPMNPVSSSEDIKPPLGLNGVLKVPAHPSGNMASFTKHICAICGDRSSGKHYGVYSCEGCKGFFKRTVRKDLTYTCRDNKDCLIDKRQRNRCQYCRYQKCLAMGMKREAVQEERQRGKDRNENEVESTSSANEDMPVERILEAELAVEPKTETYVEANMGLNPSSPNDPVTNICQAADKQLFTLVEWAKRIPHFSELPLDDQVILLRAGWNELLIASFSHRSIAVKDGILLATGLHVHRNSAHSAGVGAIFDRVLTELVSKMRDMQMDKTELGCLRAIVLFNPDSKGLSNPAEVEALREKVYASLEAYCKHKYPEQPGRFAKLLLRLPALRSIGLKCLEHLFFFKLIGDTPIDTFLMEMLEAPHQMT
Sequence of Thyrotropin receptor (Homo sapiens) (P16473 whole entry, looked up): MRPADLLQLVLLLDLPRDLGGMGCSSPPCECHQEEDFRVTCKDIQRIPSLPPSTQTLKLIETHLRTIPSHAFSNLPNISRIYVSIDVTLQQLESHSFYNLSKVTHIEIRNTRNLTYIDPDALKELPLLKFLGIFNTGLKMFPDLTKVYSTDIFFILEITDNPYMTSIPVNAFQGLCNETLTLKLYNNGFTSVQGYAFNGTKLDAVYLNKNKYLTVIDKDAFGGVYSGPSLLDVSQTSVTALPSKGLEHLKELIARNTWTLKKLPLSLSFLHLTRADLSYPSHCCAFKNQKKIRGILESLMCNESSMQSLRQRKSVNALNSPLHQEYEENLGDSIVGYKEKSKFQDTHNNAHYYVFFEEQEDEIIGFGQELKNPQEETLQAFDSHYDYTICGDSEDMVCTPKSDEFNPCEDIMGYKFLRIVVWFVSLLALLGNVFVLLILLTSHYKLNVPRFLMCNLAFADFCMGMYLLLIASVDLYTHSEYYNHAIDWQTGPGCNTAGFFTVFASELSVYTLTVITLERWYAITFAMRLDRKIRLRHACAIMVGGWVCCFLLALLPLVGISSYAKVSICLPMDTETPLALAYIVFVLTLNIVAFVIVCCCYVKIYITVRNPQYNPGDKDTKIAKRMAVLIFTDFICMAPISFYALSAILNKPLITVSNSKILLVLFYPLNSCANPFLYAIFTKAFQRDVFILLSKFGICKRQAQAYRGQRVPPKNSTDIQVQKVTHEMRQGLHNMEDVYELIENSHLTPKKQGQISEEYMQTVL

In the case of `CCCCC/C=C/CC(=O)OC`, the Potency result in experiment [1], in [3], in experiment [4], in [5], in experiment [6] and in [8] was “inactive” each time. Moreover, the result in experiment [2], in experiment [7], in [9], in experiment [10], in experiment [11] and in experiment [12] was inactive. The compound was classed as inactive in experiment [13].
Regarding `CC(=O)c1ccc2c(c1)CCCC2`, the Potency result in experiment [1], in experiment [3], in experiment [4], in experiment [5], in [8] and in [14] was “inactive” in each case. For the same compound, the Potency entry in experiment [15], in experiment [17] and in experiment [18] was “inactive” throughout. Besides, the call in experiment [2], in [9], in [16], in experiment [10], in [11] and in experiment [12] was inactive. The call in experiment [13] was inactive.
On to `CCCCC(CC)C(=O)OC(C)C` (configuration not stated), for which the Potency entry in experiment [1], in [4], in experiment [5], in experiment [6], in experiment [8] and in experiment [17] was “inactive” each time. Besides, the compound was called inactive in experiment [2], in experiment [7], in experiment [9], in [11], in experiment [12] and in experiment [13].
On to `O=C1OC(=O)c2ccccc21`, for which the Potency entry in experiment [1], in experiment [3], in [4], in experiment [5], in experiment [6] and in experiment [8] was “inactive” in each case. In addition, the compound was classed as inactive in experiment [2], in experiment [10], in experiment [11], in experiment [12] and in [13].
As for `CC(C)C(=O)Nc1cccc(C(F)(F)F)c1`, the Potency entry in experiment [1], in [3], in [4], in experiment [5], in experiment [8] and in experiment [14] was “inactive” in each case. Moreover, the Potency result in [15], in experiment [19] and in experiment [18] was “inactive” throughout. For the same compound, the compound was called inactive in [2], in experiment [7], in experiment [16], in experiment [11], in experiment [12] and in experiment [13].
`NCCc1ccn[nH]1`: the Potency result in experiment [1], in experiment [4], in experiment [5], in [6], in experiment [8] and in experiment [17] was “inactive” in each case. Moreover, the call in [20], in [7], in experiment [9], in experiment [10], in [11] and in experiment [12] was inactive.
With `C=CCOC(=O)c1ccc(C(=O)OCC=C)c(C(=O)OCC=C)c1`, the Potency result in experiment [1], in experiment [3], in [4], in experiment [8], in experiment [14] and in [15] was “inactive” in each case. Moreover, the Potency entry in experiment [19], in experiment [17] and in experiment [18] was “inactive” each time. Moreover, the compound was classed as inactive in [2], in experiment [7], in experiment [9], in experiment [16], in experiment [10] and in experiment [11]. Moreover, the compound was classed as inactive in experiment [12] and in [13].
Consider `COc1cc([N+](=O)[O-])ccc1N`, for which the Potency result in experiment [1], in [4], in experiment [6], in experiment [14], in experiment [15] and in experiment [17] was “inactive” in each case. The compound was classed as inactive in experiment [2], in experiment [10], in experiment [11], in experiment [12] and in experiment [13]. The Potency in [5] is 24.3 µM (active).
Regarding `COc1cc2c(Nc3ccc(Br)cc3F)ncnc2cc1OCC1CCN(C)CC1`, the compound was called inactive in experiment [20], in experiment [2], in experiment [7], in experiment [9], in [11] and in experiment [12]. Moreover, the call in experiment [13] was inactive. The Potency entry in [3], in experiment [4], in [5], in [6], in experiment [8] and in [14] was “inactive” each time. In addition, in [15], the Potency result is “inactive”.
